According to PubChem BioAssay (NCI):
About 79,000 compounds went through this panel and 15% of them were active in at least one assay; those are over-represented in the sample as a whole. The source made the active and inactive calls. No stated cut-off is given here; in the data, active means growth inhibition above about 70%; inactive means the rest.

Key:
[1] = NCI Yeast Anticancer Drug Screen. Data for the rad52 strain (AID 147);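 further: 0% = growth of vehicle-treated control cultures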; details: S. cerevisiae rad52 mutant growth inhibition, stronger effect = higher value
How it was run: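 DNA repair-defective yeast; compound exposure; growth scored against vehicle controls.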

[2] = NCI Yeast Anticancer Drug Screen. Data for the wt1 strain (AID 149);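 further: 0% = growth of vehicle-treated wt1 cultures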; details: S. cerevisiae wt1 strain (SPY 50644) growth inhibition, stronger effect = higher value
How it was run: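 wt1 strain grown with compound or vehicle; inhibition taken from the growth difference.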

[3] = NCI Yeast Anticancer Drug Screen. Data for the rad50 strain (AID 155);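 further: 0% = growth of vehicle-only cultures of the same strain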; details: S. cerevisiae rad50 strain growth inhibition, stronger effect = higher value
How it was run: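 DNA repair mutant yeast, compound exposure, growth read-out; inhibition is taken relative to vehicle.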

[4] = NCI Yeast Anticancer Drug Screen. Data for the mec2-1 strain (AID 157); details: S. cerevisiae mec2-1 strain, stronger effect = higher value
How it was run: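 Growth inhibition is read against vehicle-treated controls after compound exposure of the mec2-1 yeast strain, which is defective in DNA damage repair or cell cycle control.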

[5] = NCI Yeast Anticancer Drug Screen. Data for the rad14 strain (AID 159);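 further: 0% = growth of vehicle-treated control cultures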; details: S. cerevisiae rad14 strain growth inhibition, stronger effect = higher value
How it was run: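 DNA repair-defective yeast, compound-exposed; % growth inhibition derived by comparison with vehicle-treated controls.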

[6] = NCI Yeast Anticancer Drug Screen. Data for the sgs1 mgt1 strain (AID 161);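 further: 0% = growth of cultures given vehicle only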; details: S. cerevisiae sgs1 mgt1 strain, stronger effect = higher value
How it was run: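 Compounds are added to genetically altered yeast, and growth is compared with cultures given vehicle alone to give percent inhibition.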

[7] = NCI Yeast Anticancer Drug Screen. Data for the CLN2oe strain (AID 163);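 further: 0% = growth of vehicle-only control cultures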; details: S. cerevisiae CLN2oe strain, stronger effect = higher value
How it was run: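 Compound-treated yeast; growth vs vehicle ctrl = % inhibition. Genetically altered strain (cell-cycle control).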

[8] = NCI Yeast Anticancer Drug Screen. Data for the cln2 rad14 strain (AID 165);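 further: 0% = growth equal to vehicle treated cultures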; details: S. cerevisiae cln2 rad14 strain, stronger effect = higher value
How it was run: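 Growth inhibition, relative to vehicle-treated controls, is the read-out. The test organism is a yeast strain with defined genetic alterations, cln2 rad14.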

[9] = NCI Yeast Anticancer Drug Screen. Data for the bub3 strain (AID 167); details: S. cerevisiae bub3 mutant strain, stronger effect = higher value
How it was run: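 In this screen, a yeast mutant lacking normal mitotic checkpoint function is challenged with compound. Relative growth versus vehicle gives the inhibition value.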

[10] = NCI Yeast Anticancer Drug Screen. Data for the wt2 strain (AID 169);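 further: 0% = growth of vehicle-treated yeast cultures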; details: S. cerevisiae wt2 strain growth inhibition, stronger effect = higher value
How it was run: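 Compound exposure of yeast; growth compared with vehicle controls; inhibition reported.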

[11] = NCI Yeast Anticancer Drug Screen. Data for the mlh1 strain (AID 171);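 further: 0% = growth of vehicle-treated control cultures of the same strain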; details: S. cerevisiae mlh1 strain growth inhibition, stronger effect = higher value
How it was run: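 Compounds are applied to a genetically altered yeast strain, and its growth is compared with that of vehicle-treated cultures to give percent inhibition.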

[12] = NCI Yeast Anticancer Drug Screen. Data for the sgs1 strain (AID 173);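 further: 0% = growth of vehicle-only control cultures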; details: S. cerevisiae sgs1 mutant, stronger effect = higher value
How it was run: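 Compounds applied to genetically altered yeast; growth compared with vehicle-treated cultures to give % inhibition.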

[13] = NCI Yeast Anticancer Drug Screen. Data for the mlh1 rad18 strain (AID 175); details: S. cerevisiae mlh1 rad18 strain growth inhibition, stronger effect = higher value
How it was run: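 Cells of a genetically altered yeast strain, deficient in DNA damage repair, were treated with compound. Their growth was then compared with that of vehicle-treated cultures to give inhibition.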

[14] = NCI Yeast Anticancer Drug Screen. Data for the rad50EPP+ strain (AID 151);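 further: 0% = growth of vehicle-treated control cultures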; details: S. cerevisiae rad50 mutant strain, stronger effect = higher value
How it was run: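 rad50EPP+ yeast treated with test compounds. Readout: growth vs vehicle control.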

[15] = NCI Yeast Anticancer Drug Screen. Data for the mgt1 strain (AID 153); details: S. cerevisiae mgt1 mutant growth inhibition, stronger effect = higher value
How it was run: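 Growth inhibition relative to vehicle controls was scored for the mgt1 yeast strain after compound exposure.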

[16] = NCI Yeast Anticancer Drug Screen. Data for the rad18 strain (AID 177); details: S. cerevisiae rad18 mutant growth inhibition, stronger effect = higher value
How it was run: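 Compounds are applied to a repair-deficient yeast strain, and growth is compared with that of vehicle-treated cultures to give percent inhibition.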

[17] = at 5.0 µM (retest, dose inferred, filed as 0.5)
[18] = at 50.0 µM (retest, dose inferred, filed as 5.0)

Measured: growth inhibition

Cc1nc2c(ncn2CCO)c(=O)[nH]1
inactive: [1]; at 1.2 µM -3% | [1]; at 3.7 µM -8% | [1]; at 11.0 µM -7% | [1]; at 33.0 µM -12% | [1]; at 100.0 µM -14% | [2]; at 1.2 µM -36% | [2]; at 3.7 µM -22% | [2]; at 11.0 µM -38% | [2]; at 33.0 µM -42% | [2]; at 100.0 µM -41% | [3]; at 1.2 µM -29% | [3]; at 3.7 µM -34% | [3]; [17] 29% | [3]; at 11.0 µM -32% | [3]; at 33.0 µM -33% | [3]; [18] 39% | [3]; at 50.0 µM 7.95% | [3]; at 100.0 µM -24% | [4]; at 1.2 µM 15% | [4]; at 3.7 µM -2% | [4]; [17] 13% | [4]; at 11.0 µM -3% | [4]; at 33.0 µM -3% | [4]; [18] 47% | [4]; at 50.0 µM -20.6% | [4]; at 100.0 µM -13% | [5]; at 1.2 µM -3% | [5]; at 3.7 µM 6% | [5]; at 11.0 µM 11% | [5]; at 33.0 µM -5% | [5]; at 100.0 µM -2% | [6]; [17] 29% | [6]; at 50.0 µM 2.1% | [7]; at 1.2 µM 0% | [7]; at 3.7 µM -7% | [7]; at 11.0 µM -2% | [7]; at 33.0 µM -6% | [7]; at 100.0 µM -4% | [8]; [17] 8% | [8]; [18] 34% | [8]; at 50.0 µM 8.25% | [9]; at 1.2 µM -10% | [9]; at 3.7 µM -7% | [9]; [17] 21% | [9]; at 11.0 µM -17% | [9]; at 33.0 µM -13% | [9]; at 50.0 µM 0.5% | [9]; at 100.0 µM -28% | [10]; at 1.2 µM -15% | [10]; at 3.7 µM -30% | [10]; at 11.0 µM -31% | [10]; at 33.0 µM -37% | [10]; at 100.0 µM -38% | [11]; at 1.2 µM -16% | [11]; at 3.7 µM -11% | [11]; at 11.0 µM -14% | [11]; at 33.0 µM -18% | [11]; at 100.0 µM -5% | [12]; at 1.2 µM 2% | [12]; at 3.7 µM 8% | [12]; at 11.0 µM 9% | [12]; at 33.0 µM 5% | [12]; at 100.0 µM -2% | [13]; [17] 45% | [13]; at 50.0 µM -40.7%
active: [9]; [18] 76% | [13]; [18] 91%

COc1ccc(C(C#N)=C2C=CC(=NO)C=C2)cc1
active: [1]; at 11.0 µM 89% | [1]; at 33.0 µM 96% | [1]; at 100.0 µM 96% | [14]; at 3.7 µM 70% | [14]; at 11.0 µM 90% | [14]; at 33.0 µM 93% | [14]; at 100.0 µM 93% | [15]; at 11.0 µM 88% | [15]; at 33.0 µM 97% | [15]; at 100.0 µM 91% | [3]; at 11.0 µM 81% | [3]; at 33.0 µM 96% | [3]; at 100.0 µM 95% | [4]; at 11.0 µM 96% | [4]; at 33.0 µM 97% | [4]; at 50.0 µM 88.2% | [4]; at 100.0 µM 98% | [5]; at 11.0 µM 83% | [5]; at 33.0 µM 96% | [5]; at 100.0 µM 82% | [6]; [18] 79% | [6]; at 50.0 µM 87.7% | [9]; [18] 82% | [9]; at 50.0 µM 85.8% | [9]; at 100.0 µM 72% | [10]; at 11.0 µM 84% | [10]; at 33.0 µM 99% | [10]; at 100.0 µM 99% | [11]; at 33.0 µM 97% | [11]; at 100.0 µM 95% | [12]; at 11.0 µM 87% | [12]; at 33.0 µM 99% | [12]; at 100.0 µM 98% | [13]; [18] 85% | [13]; at 50.0 µM 91.5% | [16]; at 11.0 µM 90% | [16]; at 33.0 µM 97% | [16]; at 100.0 µM 96%
inactive: [1]; at 1.2 µM 11% | [1]; at 3.7 µM 34% | [14]; at 1.2 µM 42% | [15]; at 1.2 µM 0% | [15]; at 3.7 µM 18% | [3]; at 1.2 µM 18% | [3]; at 3.7 µM 38% | [3]; [17] 23% | [3]; [18] 62% | [3]; at 50.0 µM 65.4% | [4]; at 1.2 µM 1% | [4]; at 3.7 µM 16% | [4]; [17] -2% | [4]; [18] 25% | [5]; at 1.2 µM 13% | [5]; at 3.7 µM 19% | [6]; [17] 51% | [7]; at 1.2 µM 7% | [7]; at 3.7 µM 11% | [7]; at 11.0 µM 58% | [7]; at 33.0 µM 55% | [7]; at 100.0 µM 68% | [8]; [17] 17% | [8]; [18] 41% | [8]; at 50.0 µM 60.3% | [9]; at 1.2 µM -1% | [9]; at 3.7 µM 7% | [9]; [17] 24% | [9]; at 11.0 µM 22% | [9]; at 33.0 µM 42% | [10]; at 1.2 µM -9% | [10]; at 3.7 µM 42% | [11]; at 1.2 µM 8% | [11]; at 3.7 µM 29% | [11]; at 11.0 µM 66% | [12]; at 1.2 µM 5% | [12]; at 3.7 µM 32% | [13]; [17] 48% | [16]; at 1.2 µM 11% | [16]; at 3.7 µM 38%

Nc1nc(F)nc2c1ncn2C1OC(COP(=O)(O)O)C(O)C1O (stereo unspecified)
inactive: [1]; at 1.2 µM 2% | [1]; at 3.7 µM 5% | [1]; at 11.0 µM 12% | [1]; at 33.0 µM 22% | [1]; at 100.0 µM 52% | [2]; at 1.2 µM 1% | [2]; at 3.7 µM 1% | [2]; at 11.0 µM 2% | [2]; at 33.0 µM 5% | [2]; at 100.0 µM 2% | [15]; at 1.2 µM -3% | [15]; at 3.7 µM 0% | [15]; at 11.0 µM 2% | [15]; at 33.0 µM 5% | [15]; at 100.0 µM 12% | [3]; at 1.2 µM 3% | [3]; at 3.7 µM 9% | [3]; at 11.0 µM 18% | [3]; at 33.0 µM 32% | [3]; at 50.0 µM 11.1% | [3]; at 100.0 µM 61% | [4]; at 1.2 µM 1% | [4]; at 3.7 µM 7% | [4]; at 11.0 µM 13% | [4]; at 33.0 µM 27% | [4]; at 50.0 µM 4.2% | [5]; at 1.2 µM -1% | [5]; at 3.7 µM -2% | [5]; at 11.0 µM 2% | [5]; at 33.0 µM 5% | [5]; at 100.0 µM 19% | [6]; at 50.0 µM -1.15% | [7]; at 1.2 µM -4% | [7]; at 3.7 µM -5% | [7]; at 11.0 µM -5% | [7]; at 33.0 µM -5% | [7]; at 100.0 µM -2% | [8]; at 50.0 µM -3.75% | [9]; at 1.2 µM -8% | [9]; at 3.7 µM -8% | [9]; at 11.0 µM -3% | [9]; at 33.0 µM -10% | [9]; at 50.0 µM -29.9% | [9]; at 100.0 µM -1% | [10]; at 1.2 µM -2% | [10]; at 3.7 µM 1% | [10]; at 11.0 µM 1% | [10]; at 33.0 µM 6% | [10]; at 100.0 µM 18% | [11]; at 1.2 µM 0% | [11]; at 3.7 µM 2% | [11]; at 11.0 µM 5% | [11]; at 33.0 µM 9% | [11]; at 100.0 µM 19% | [12]; at 1.2 µM 18% | [12]; at 3.7 µM 30% | [12]; at 11.0 µM 39% | [12]; at 33.0 µM 47% | [12]; at 100.0 µM 53% | [13]; at 50.0 µM -26.4% | [16]; at 1.2 µM -2% | [16]; at 3.7 µM -1% | [16]; at 11.0 µM 1% | [16]; at 33.0 µM 5% | [16]; at 100.0 µM 19%
active: [4]; at 100.0 µM 87%
